Reference: PubChem BioAssay (NCATS)
Records with an inconclusive call do not appear. The source made the active and inactive calls. The call rests on the fitted dose curve; in most records, active means well fitted curve in either direction with a large enough effect (not every such curve was filed as active); inconclusive means small, poorly fitted or top-dose-only effect, or another doubt; inactive means flat fitted curve, though single readings scatter. Residues, ends and D or L forms follow the SMILES beside them.

Molecular target: Mitogen-activated protein kinase 10 (Mus musculus) (UniProt Q61831)
Experiment: JNK3 AlphaScreen Assay (AID 530);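 further: kinase came from lysate of stimulated human HepG2 cells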
Details: JNK3 lysate, c-Jun phosphorylation; series mostly up to 57.1 µM; activity change, negative = inhibition: at the top concentration
Text: NIH Chemical Genomics Center [NCGC]
NIH Molecular Libraries Screening Centers Network [MLSCN]
The c-jun N-terminal kinase (JNK) family are serine/threonine protein kinases that phosphorylate c-jun, a component of the transcription factor […] (AP-1). JNK kinases are members of the mitogen-activated protein kinase family including the extracellular regulated kinases and p38 kinases. Three JNK genes (JNK 1, 2, and 3) have been identified in humans so far. JNK1 and JNK2 have a broad distribution and JNK3 is primarily found in neuronal tissues and cardiac myocytes.
JNK3 has been under consideration as a target for the treatment of neurodegenerative disorders. […] JNK pathway is also involved in pathological process in a mouse model of Parkinson's disease (Xia et al., 2001).
Given these potential tissue distributions and links to neuroprotection, JNK3 inhibitors should provide useful investigational tools to study the role of this kinase in several diseases including, arthritis, stroke, myocardial infarction, ischemic injury and Parkinson's disease.
A homogeneous AlphaScreen is developed to measure the activity of JNK3. AlphaScreen is a two bead-based proximity-dependent chemical energy transfer luminescent assay platform. The phosphorylation of a biotinylated c-jun substrate by JNK3 can be detected with an antibody raised against phosphorylated c-jun. This process brings streptavidin donor beads and Protein-A acceptor beads to within a proximity range of <200 nm, and subsequently lead a chemical luminescent reaction upon exciting donor beads with 680 nm laser excitation light. Inhibition of JNK3 activity by small molecules and subsequent decrease in the antibody binding to biotinylated c-jun could attenuate or abolish this chemical luminescent reaction.
Yang DD, Kuan CY, Whitmarsh AJ, Rincon M, Zheng TS, Davis RJ, Rakic P and Flavell RA (1997) Absence of excitotoxicity-induced apoptosis in the hippocampus of mice lacking the Jnk3 gene. Nature 389:865-870. [PMID: 9349820]
Herdegen T, Claret FX, Kallunki T, Martin-Villalba A, Winter C, Hunter T, and Karin M (1998) Lasting N-terminal phosphorylation of c-Jun and activation of c-Jun N-terminal kinases after neuronal injury. J.Neurosci. 18:5124-5135. [PMID: 9651196]
Xia XG, Harding T, Weller M, Bieneman A, Uney JB and Schulz JB (2001) Gene transfer of the JNK interacting protein-1 protects dopaminergic neurons in the MPTP model of Parkinson's disease. Proc.Natl.Acad.Sci.U.S.A. 98:10433-10438.
NCGC Assay Protocol Summary:
GST-cJun (1-79) (Stratagene, La Jolla CA, #205145) was biotnylated by PerkinElmer (PerkinElmer-BioSignalInc. Montreal, Canada) and was detectable by the streptavidin Donor beads. Anti-(phospho)cJun (Ser73) antibody was from UpState (Charlottesvilles, VA, #06-659). JNK3-containing lysates were generated from HepG2 cells and pre-activated by interleukin1-beta and tumor necrosis factor alpha. All reagents were stored at -20 C before using. Phosphorylated biotinylated-GST-cJun was recognized by Anti-(phospho)cJun (Ser73) antibody and this process brings acceptor and donor beads together. Therefore JNK3 phosphorylation of cJun can be measured by Alpha reading by EnVision (PerkinElmer, Boston, MA).
The composition of kinase buffer was (in mM) 20 tris- HCl (pH 7.6) 10 MgCl2, 1 DTT, and 0.1 Na3VO4 and 0.01% Tween-20. Beads were diluted in detection buffer containing (in mM) 20 tris-HCl (pH 7.7), 20 NaCl and 80 EDTA and 0.3% BSA. The assay was performed at room temperature. All compounds were screened as titrations from 0.6 nM to 46 uM final concentration. The assay was performed in 1536-well format (white solid bottom and untreated) as follows:
Sequence,Parameter,Value,Description
1,Reagent,3 uL,Biotin-GST-cJun, Anti-(phospho)cJun and pre-activated JNK3-containing lysates
2,Compound,23 nL,Final concentration was 0.6nM to 46uM
3,Time,15 minutes,Room Temperature
4,Reagent,1 uL,ATP final concentration 10uM
6,Reagent,0.5 uL,2ng/well bead mixture
[…]
On the % scale 0 is the no-effect control and ±100 the full control effect.

Structure (SMILES) | activity change, negative = inhibition | Potency
CCCn1c(=O)[nH]c2nc(-c3ccc(S(=O)(=O)O)cc3)[nH]c2c1=O | 10.7% (inactive) | –
C=C[C@@]1(C)CC(=O)[C@@]2(O)[C@@]3(C)[C@@H](O)CCC(C)(C)[C@@H]3[C@H](OC(=O)CCN(C)C)[C@H](OC(C)=O)[C@@]2(C)O1 | 22.8% (inactive) | –
C[C@@H](CC(=O)O)[C@@H](N)C(=O)O | -4.12% (inactive) | –
C[N+](C)(CCCCCC[N+](C)(C)CCCN1C(=O)c2ccccc2C1=O)CCCN1C(=O)c2ccccc2C1=O | -12% (inactive) | –
CC(=O)OCCNC(=O)c1cccnc1 | 8.1% (inactive) | –
C1CCC(N=C(NC23CC4CC(CC(C4)C2)C3)N2CCOCC2)CC1 | 30% (inactive) | –
COc1ccc2c(c1)c(CC(=O)N1CCOCC1)c(C)n2C(=O)c1ccc(Cl)cc1 | -21.5% (inactive) | –
COC(=O)c1ccccc1NC(=O)c1ccc(F)cc1 | -7.14% (inactive) | –
CC[C@](N)(CCC(=O)O)C(=O)O | -9.1% (inactive) | –
CC(=O)NCC(=O)N[C@H](CCC(=O)O)C(=O)O (HELM PEPTIDE1{[ac].G.[dE]}$$$$V2.0) | -14.7% (inactive) | –
CC#CCOC(=O)c1c(C)nc2sc3c(c2c1N)CC[C@@H](O)C3 | – | inactive
CCC(=O)N[C@@H]1CCc2cccc(OC)c2C1 | 7.13% (inactive) | –
CCC(=O)N[C@@H]1Cc2ccccc2[C@@H](c2ccccc2)C1 | -15.6% (inactive) | –
COc1ccc2[nH]c(-c3ccccc3)c(CCNC(C)=O)c2c1 | -42.7% (inactive) | –
N[C@H](C(=O)O)c1nn[nH]n1 | -1.62% (inactive) | –
Clc1ccccc1CNCC1CCC(CNCc2ccccc2Cl)CC1 (stereo not given) | 14% (inactive) | –
NC1(C(=O)O)C[C@@H](C(=O)O)[C@H](C(=O)O)C1 | 2.85% (inactive) | –
CN1C[C@H](C(=O)N[C@]2(C)O[C@@]3(O)[C@H]4CCCN4C(=O)[C@H](Cc4ccccc4)N3C2=O)C[C@H]2c3cccc4[nH]cc(c34)C[C@@H]21 | 0.229% (inactive) | –
C[C@H](NC[C@H](O)CP(=O)(O)CC1CCCCC1)c1ccc(Cl)c(Cl)c1 | 8.44% (inactive) | –
CCCCCCCCCCCC(=O)O[C@H](CC(=O)O)C[N+](C)(C)C | -10.7% (inactive) | –

Structure (SMILES) | activity change, negative = inhibition | Potency
CC(C)[C@H](CO)Nc1nc(Nc2cc(N)cc(Cl)c2)c2ncn(C(C)C)c2n1 | -41.2% (inactive) | –
N[C@H](C(=O)O)c1ccc(C(=O)O)c(O)c1 | 10% (inactive) | –
O=C(O)COc1ccc(OCCNC[C@@H](O)COc2ccccc2)cc1 | -2.63% (inactive) | –
Cc1cc(Cn2cnc3c2C[C@@H](C(=O)O)N(C(=O)C(c2ccccc2)c2ccccc2)C3)ccc1N(C)C | -27.4% (inactive) | –
CN1Cc2c(C(=O)OC(C)(C)C)ncn2-c2ccsc2C1=O | 6.35% (inactive) | –
N[C@H](C(=O)O)c1ccc(C(=O)O)cc1 | 12.5% (inactive) | –
C[C@@](N)(C(=O)O)c1ccc(S(=O)(=O)O)cc1 | 6.85% (inactive) | –
NCCCCNS(=O)(=O)c1ccc2c(Cl)cccc2c1 | -27% (inactive) | –
COc1ccc2cccc(N3CCN(CCNC(=O)c4ccc(F)cc4)CC3)c2c1 | -11.4% (inactive) | –
CN(C)CCCSC(=N)N | – | inactive
CN(CCc1ccc(Cl)c(Cl)c1)CCN1CCCC1 | -13.5% (inactive) | –
O=C(NCCNC[C@@H](O)COc1ccc(O)cc1)N1CCOCC1 | – | inactive
CNCC[C@H](Oc1ccccc1OC)c1ccccc1 | – | inactive
CCC(=O)O[C@H](CC(=O)O)C[N+](C)(C)C | -22% (inactive) | –
COc1cc(CNC(=O)CCCC/C=C\C(C)C)ccc1O | – | inactive
O=C(c1ccc2c(c1)OCO2)N1CCCCC1 | -0.864% (inactive) | –
CC(C)Oc1ccc2c(=O)c3cc(C(=O)O)ccc3oc2c1 | -17.3% (inactive) | –
OC[C@@H](O)COc1cccc2ccccc12 | -16.2% (inactive) | –
O=C(c1ccccc1)[C@@H]1O[C@H]1c1ccc(-c2ccccc2)cc1 | -25.4% (inactive) | –
C[C@@H](/C=C\c1cccc(Oc2ccc(F)cc2)c1)N(O)C(N)=O | 8.58% (inactive) | –
